Source: PubChem
MITF inh = blocks human microphthalmia-associated transcription factor; O75030; AlphaScreen MITF homodimerization, bead proximity signal; inhibition, % at 2.6 µM; 650,000 compounds, 0.91% hits; AID 1259374; in the data active = inhibition above about 50%;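 note: 0% = vehicle wells with protein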
GPR151 ag = activates the human receptor GPR151; PathHunter beta-arrestin GPR151 cells, luminescence; activation, % at 11.2 µM; 650,000 compounds, 1% hits; AID 1508602; in the data active = activation above about 4.9%;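 note: 0% = median of compound wells and 100% = cells with positive control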
TEAD-YAP inh = TEAD-YAP interaction inhibition; HEK-TIYL cells, TEAD-Gal4/YAP UAS-luciferase luminescence; inhibition, % at 9.12 µM; 640,000 compounds, 1.4% hits; in the data active = inhibition above about 32%;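 note: 0% = median of test compound wells and 100% = reference inhibitor wells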
FBW7 act = human FBW7 E3 ligase activation, primary screen | normalized activity (activation), % at 26.1 µM | AlphaScreen FBW7–phospho-cyclin E peptide binding, activator screen | Q969H0 | 650,000 compounds, 0.13% hits; in the data active = normalized activity above about 1.9%;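 note: purified mutant Fbw7 with reduced substrate affinity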
GPR151 conf act = human GPR151 activation, confirmation screen | 6,700 tested, under 10 active | activation, % at 11.2 µM | shares compounds with GPR151 ag | GPR151 PathHunter beta-arrestin cells, luminescence, 90 min; % of EA-reagent control over plate median | AID 1508609;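 active = mean percent activation across replicates above the confirmation screen cutoff of 4.91%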
GPR119 counter = GPR119 activation, counter-screen for GPR151 activators. shares compounds with GPR151 ag. 6,700 compounds, 0.3% hits. GPR119 PathHunter beta-arrestin cells, luminescence, 90 min; 0 = compound-well median, 100 = enzyme-acceptor control. activation, % at 11.2 µM;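 active = mean percent activation in the counterscreen above 29.09%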;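 note: counterscreen on off-target GPR119 to flag nonselective hits from the GPR151 activator screen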
Target sequence (Q8TDV5 whole entry, looked up): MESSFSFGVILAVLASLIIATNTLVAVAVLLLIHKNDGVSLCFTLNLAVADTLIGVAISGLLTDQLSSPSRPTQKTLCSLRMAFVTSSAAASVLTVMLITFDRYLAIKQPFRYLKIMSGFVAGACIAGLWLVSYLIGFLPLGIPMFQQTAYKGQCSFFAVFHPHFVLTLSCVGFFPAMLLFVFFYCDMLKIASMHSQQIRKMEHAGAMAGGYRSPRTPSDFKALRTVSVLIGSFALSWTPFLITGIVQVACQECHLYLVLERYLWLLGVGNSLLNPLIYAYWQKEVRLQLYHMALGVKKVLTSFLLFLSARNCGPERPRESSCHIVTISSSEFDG
Numbers without * were called inactive. Shown are actives, neighbours in structure and some others; about 3.5% of the full set was active somewhere.

How did CC1c2cccn2CCN1S(=O)(=O)c1c(Cl)cccc1Cl (configuration not stated) do in these assays?
MITF inh: 16; GPR151 ag: 0; TEAD-YAP inh: 3; FBW7 act: 0

How did CC(C)n1c(-c2csc3ccccc23)nc2c(NCCCN3CCCC3=O)ncnc21 do in these assays?
MITF inh: -2; GPR151 ag: 6.8*; TEAD-YAP inh: 5; FBW7 act: 0; GPR151 conf act: 1; GPR119 counter: -4

What do the screens show for `O=C(CSc1cn(CCNC(=O)c2ccccc2)c2ccccc12)NCC1CCCO1` (configuration not stated)?
MITF inh: -18; GPR151 ag: 0; TEAD-YAP inh: -6; FBW7 act: 0

Results for Cc1ccc(S(=O)(=O)n2c(SCC(=O)NCCc3ccccc3)nc3ccccc32)cc1 ?
MITF inh: 8; GPR151 ag: 5.4*; TEAD-YAP inh: -7; FBW7 act: 0; GPR151 conf act: 0; GPR119 counter: 6

What do the screens show for `COc1ccccc1CNc1nc2ccccc2n1CCN1CCOCC1`?
MITF inh: -12; GPR151 ag: 1; TEAD-YAP inh: -26; FBW7 act: 0

What do the screens show for `Cc1ccnc(NS(=O)(=O)c2ccc(NC(=O)c3ccc(N(C)C)cc3)cc2)n1`?
MITF inh: 2; GPR151 ag: 3; TEAD-YAP inh: -4; FBW7 act: 0

Results for Cn1c(=O)c([N+](=O)[O-])c(NCc2ccccc2)c2ccccc21 ?
MITF inh: 11; GPR151 ag: 8.1*; TEAD-YAP inh: -3; FBW7 act: 0; GPR151 conf act: 0; GPR119 counter: 0

Results for Cc1cc(C)c(NC(=O)C2CCN(c3nnnn3-c3ccccc3)CC2)c(C)c1 ?
MITF inh: 15; GPR151 ag: -1; TEAD-YAP inh: 4; FBW7 act: 1

Results for Nc1nc(SCC(=O)NC2CCCCCCC2)n[nH]1 ?
MITF inh: 2; GPR151 ag: 2; TEAD-YAP inh: 3; FBW7 act: 0

How did O=C(Nc1ccc(-c2ccc(N3CCOCC3)nn2)cc1)c1c(F)cccc1F do in these assays?
MITF inh: -3; GPR151 ag: -1; TEAD-YAP inh: -12; FBW7 act: 0

How did C=C(C)CN1C(=O)C(O)(CC(=O)c2ccc3ccccc3c2)c2ccccc21 (configuration not stated) do in these assays?
MITF inh: -12; GPR151 ag: 2; TEAD-YAP inh: -3; FBW7 act: 0

How did Cc1ccc([N+](=O)[O-])c(OCCOCCN2CCc3ccccc3C2)c1 do in these assays?
MITF inh: -2; GPR151 ag: 5.7*; TEAD-YAP inh: 11; FBW7 act: 0; GPR151 conf act: 1; GPR119 counter: -4

How did O=C(Nc1ccc2c(c1)OCO2)c1csc(N2CCCC2CO)n1 (configuration not stated) do in these assays?
MITF inh: 8; GPR151 ag: 0; TEAD-YAP inh: -32; FBW7 act: 0

How did CC(C)OCCCNc1ncnc(N)c1[N+](=O)[O-] do in these assays?
MITF inh: 7; GPR151 ag: 7.7*; TEAD-YAP inh: 40*; FBW7 act: 0; GPR151 conf act: 0; GPR119 counter: -8

How did O=C(c1cccc(Br)c1)N1CCN(c2ccc3cnccc3c2)CC1 do in these assays?
MITF inh: 10; GPR151 ag: 0; TEAD-YAP inh: 0; FBW7 act: 0

Results for O=C(Nc1ccc2oc(-c3ccc(F)cc3)nc2c1)c1cccc(Cl)c1Cl ?
MITF inh: 15; GPR151 ag: 0; TEAD-YAP inh: -3; FBW7 act: 1

Results for O=C(COc1ccc([N+](=O)[O-])cc1)Nc1ccc(-c2nnc(-c3ccco3)o2)cc1 ?
MITF inh: -5; GPR151 ag: 0; TEAD-YAP inh: -6; FBW7 act: 0

Results for O=C(COc1ccc(F)cc1)Nc1nn2c(-c3ccccc3)nnc2s1 ?
MITF inh: 6; GPR151 ag: -2; TEAD-YAP inh: 0; FBW7 act: 0

Results for O=[N+]([O-])c1cc(S(=O)(=O)N2CCOCC2)ccc1NN=C1C2CC3CC(C2)CC1C3 ?
MITF inh: 2; GPR151 ag: 5.0*; TEAD-YAP inh: -3; FBW7 act: 0; GPR151 conf act: 1; GPR119 counter: 2

What do the screens show for `CC(Sc1n[nH]c(N)n1)C(=O)OC1CCCCC1` (configuration not stated)?
MITF inh: 16; GPR151 ag: 10.0*; TEAD-YAP inh: 2; FBW7 act: 0; GPR151 conf act: -1; GPR119 counter: -3

How did Cc1ccccc1CSc1ncccc1C(=O)N1CCN(c2cccc(Cl)c2)CC1 do in these assays?
MITF inh: -2; GPR151 ag: 0; TEAD-YAP inh: 5; FBW7 act: 0

What do the screens show for `O=S(=O)(Nc1ccccc1)c1ccc(NS(=O)(=O)c2c(F)cccc2F)cc1`?
MITF inh: 8; GPR151 ag: 5.2*; TEAD-YAP inh: -3; FBW7 act: 0; GPR151 conf act: 0; GPR119 counter: 3

Results for CCOC(=O)N1CCC(NCCNC(=O)c2ccc(Cl)cc2)CC1 ?
MITF inh: 33; GPR151 ag: 12*; TEAD-YAP inh: 17; FBW7 act: 0; GPR151 conf act: 0; GPR119 counter: 4

Results for CC(C)n1c(-c2cccs2)nc2c(NCCCN3CCCC3=O)ncnc21 ?
MITF inh: 35; GPR151 ag: 1; TEAD-YAP inh: 3; FBW7 act: 0

How did Cc1ccc(S(=O)(=O)N(C)CC(=O)OCc2cc([N+](=O)[O-])cc3c2OCOC3)cc1 do in these assays?
MITF inh: 4; GPR151 ag: 8.1*; TEAD-YAP inh: 8; FBW7 act: 0; GPR151 conf act: 0; GPR119 counter: -2

What do the screens show for `N#CCCn1cc(/C=N/O)c(-c2ccccc2)n1`?
MITF inh: 13; GPR151 ag: 2; TEAD-YAP inh: 0; FBW7 act: 0

What do the screens show for `CC1Oc2ccccc2C=C1C1/C(=C(\O)c2ccccc2)C(=O)C(=O)N1CCCN(C)C` (configuration not stated)?
MITF inh: -3; GPR151 ag: 12*; TEAD-YAP inh: 4; FBW7 act: 0; GPR151 conf act: 1; GPR119 counter: -3

How did CCC(=O)NC(=S)Nc1ccc(Cl)c([N+](=O)[O-])c1 do in these assays?
MITF inh: 8; GPR151 ag: -1; TEAD-YAP inh: -4; FBW7 act: 0

What do the screens show for `CCc1c(C)nc(SCCc2ccccc2)[nH]c1=O`?
MITF inh: 4; GPR151 ag: 5.4*; TEAD-YAP inh: -9; FBW7 act: 0; GPR151 conf act: -1; GPR119 counter: -12
